An excerpt weighted towards active compounds, which were near 11% of everything screened.
hNpr1 antagonist = Natriuretic polypeptide receptor (hNpr1) antagonism - Primary qHTS. Atrial natriuretic peptide receptor 1 (Homo sapiens), P16066. HEK293 hNpr1 GloSensor cGMP, ANP-stimulated luminescence. Potency, µM (titrated, usually from 46.3 µM), inactives show top-dose activity change, negative = inhibition, actives largely listed as inhibitors. actives 1.6% (n = 76,000); calls by dose curve; note: nearly all actives have a fitted effect of over 60% in size
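HEK293 cells stably expressing human Npr1 and cGMP GloSensor pGS-40F, loaded 2 h with 2% GloSensor reagent, given compound 30 min at room temperature. Luminescence read before and 20 min after 0.1 nM hNppA.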
NIH3T3 tox = Cytotoxic Profiling in NIH 3T3 Cell Line of Diverse Libraries Using Quantitative High-Throughput Screening; AID 1345082, 2018; actives 4.3% (n = 94,000); NIH 3T3 viability, CellTiter-Glo ATP luminescence, 48-72 h; Potency, µM (top dose mostly 96.7 µM), without a hit: at the highest dose activity change, negative = cytotoxicity, most hits filed as inhibitors; note: nearly all actives have a fitted effect of over 55% in size
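First NIH 3T3 cells are plated at 400 cells/well; next compound is pinned in; then plates incubate 48 or 72 hr at 37 °C; finally CellTiter-Glo is added and luminescence read after 10 min.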
HEK293 tox = Cytotoxic Profiling in HEK 293 Cell Line of Diverse Libraries Using Quantitative High-Throughput Screening | HEK 293 viability, ATP luminescence (CellTiter-Glo), 48-72 h | Potency, µM (highest dose often 115 µM), for the others: top-dose activity change, negative = cytotoxicity, most hits filed as inhibitors | actives 6.6% (n = 94,000) | AID 1345083, 2018; note: nearly all actives have a fitted effect of over 60% in size
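Luminescence from cellular ATP, measured with CellTiter-Glo, indicates HEK 293 viability. Cells plated at 250 cells/well are treated with compound for 48 or 72 hr at 37 degree Celsius before reagent addition.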
FLuc inh = Firefly luciferase inhibition profiling of diverse chemical library using quantitative high-throughput screening | actives 2.5% (n = 76,000) | AID 1347043, 2019 | Potency, µM (highest dose often 115 µM), most hits filed as inhibitors | purified P. pyralis luciferase, luminescence, biochemical; note: nearly all actives have a fitted effect of over 65% in size
Target sequence (P08659 whole entry, looked up): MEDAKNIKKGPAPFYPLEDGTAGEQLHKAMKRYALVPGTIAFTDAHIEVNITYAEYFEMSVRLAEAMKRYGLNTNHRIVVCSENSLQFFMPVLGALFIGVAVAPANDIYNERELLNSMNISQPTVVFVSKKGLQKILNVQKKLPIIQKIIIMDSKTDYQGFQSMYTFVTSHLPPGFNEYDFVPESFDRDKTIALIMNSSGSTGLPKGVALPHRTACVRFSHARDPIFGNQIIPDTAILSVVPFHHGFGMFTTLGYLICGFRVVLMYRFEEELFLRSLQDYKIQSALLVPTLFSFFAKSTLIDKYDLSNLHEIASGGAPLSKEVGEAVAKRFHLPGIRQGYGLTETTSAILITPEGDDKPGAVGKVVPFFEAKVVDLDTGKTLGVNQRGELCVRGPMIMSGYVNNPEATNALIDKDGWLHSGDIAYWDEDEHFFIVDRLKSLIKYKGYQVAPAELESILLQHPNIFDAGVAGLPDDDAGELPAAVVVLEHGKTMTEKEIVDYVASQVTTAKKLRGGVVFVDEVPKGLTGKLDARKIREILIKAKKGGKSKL
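FLuc 10nM, D-luciferin 10uM, ATP 10uM, Mg acetate 10mM, Tris acetate pH 7.5, Tween/BSA; cpd qHTS; enzyme added last; CCD luminescence.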
* = called active by the depositor; i = inactive; ? = inconclusive; . = no result shown; [ ] = remark or other dose. Unless noted, calls come from the whole dose curve; as a rule, active = well fitted curve in the direction sought with a large enough effect; inconclusive = small, poorly fitted or top-dose-only effect, or another doubt; inactive = no such curve, though single readings can be large; an effect the other way counts as inactive or inconclusive. % is set by controls: 0 for no effect and ±100 for the full control effect; potency is the fitted concentration of half-maximal effect.

SMILES	hNpr1 antagonist	NIH3T3 tox	HEK293 tox	FLuc inh
COc1ccc(-c2cccc(C(=O)N3CCC(NC(=O)c4ccc(Cl)nc4)CC3)c2)nn1	.	-9%	?	.
CN1CCCCCC(O)c2cc(C(=O)N3CCc4ccccc43)ccc21 (centres undefined)	?	35µM*	?	?
O=C(C1CCCN1C(=O)c1cccc(Cl)c1)N1CCC(c2nc3ccncc3[nH]2)CC1 (centres undefined)	.	-27%	-4%	.
O=C1N(C2CCCCC2)C[C@H]2CN(S(=O)(=O)c3ccc(F)cc3)CCN12	-2%[70.6 µM]	35µM*	?	i
CC1(COc2ccccc2)COc2ccc(C(=O)NCc3cccs3)cc2N1 (centres undefined)	-11%[70.6 µM]	?	112µM*	i
O=C1N(Cc2cccc(F)c2F)CCCC1(O)CNCc1cccc(F)c1 (centres undefined)	5%	?	-20%	i
Cc1csc(NC(=O)c2nc3c(o2)CCN(Cc2ccc(C#N)cc2)CC3)n1	?	?	?	22µM*
COc1ccc(C(=O)N2CCC(C(=O)N3CCC(N4Cc5ccccc5C4=O)CC3)CC2)cc1	.	-29%	-39%	.
COC[C@H]1CCCN1Cc1cn(-c2ccccc2)nc1-c1ccc(OC)cc1F	0%	-19%	?	?
O=C(O)Cn1ccc2cc(OCC3CCN(C(=O)OC4CCCC4)CC3)cnc21	-2%[70.6 µM]	32µM*	i	?
COc1ccc(CNC(=O)O[C@H]2COCCN(c3nc4ccccc4s3)C2)cc1	-1%[70.6 µM]	?	89µM*	i
Cc1cc(C(F)(F)F)n2ncc(C(=O)N3C[C@@H](C)[C@](O)(C4CCC4)C3)c2n1	1%	-3%	-29%	i
Cc1ccc(NC(=O)CN2C(=O)NC(c3ccc(Cl)cc3)C3=C2COC3=O)cc1Cl (centres undefined)	?	28µM*	32µM*	?
CCNC(=O)N1CCC(Oc2ccc(-c3noc(-c4ccccc4)n3)cc2)C1 (centres undefined)	.	?	18µM*	.
COc1cccc(C(=O)N2CCC3(CC2)CC(c2cccc(C(F)(F)F)c2)=NO3)c1	.	?	45µM*	.
CNCC(=O)NC1CCCN(c2ccc(C(F)(F)F)cn2)C1 (centres undefined)	0%	-12%	i	i
COc1cc(CN2CCC(C)(c3noc(C4CCOCC4)n3)CC2)ccc1OC(C)C	0%	-16%	-27%	i
CCO[C@H]1CN(C2CCN(c3ccc(C)c(Cl)c3)CC2)C[C@@H]1O	1%	?	?	i
COc1ccc(CNC(=O)[C@@H]2CCC[C@@H](NC(=O)c3ccccc3)CN(C)C(=O)C2)cc1	-4%	-5%	-1%	i
COc1ncccc1-c1cnc2[nH]cc(CC(=O)Nc3ccccn3)c2c1	?	?	?	i
CCn1cc(CN2CCCCCCNC(=O)[C@@H]3CCC[C@@H]32)c(C)n1	2%	?	-10%	i
O=C(NCC1Cn2cccc2CN1Cc1ccccc1)c1ccccn1 (centres undefined)	.	-23%	-13%	.
Cc1ccc(S(=O)(=O)N2CCCC(Cn3c(C)nc4cccnc43)C2)cc1C (centres undefined)	?	?	?	i
O=C(Cc1cccc(Cl)c1)N1CCC(C(=O)N2CCC(N3Cc4ccccc4C3=O)CC2)CC1	.	?	50µM*	.
Cc1ccc(C(=O)N2CCC(n3cc(-c4nc(-c5ccccc5)no4)nn3)CC2)s1	?	?	45µM*	i
SMILES	hNpr1 antagonist	NIH3T3 tox	HEK293 tox	FLuc inh
O=C(c1ccc2c(c1)OCO2)N1CCc2nc(C3CC3)nc(-c3ccc(Cl)cc3)c2CC1	-12%	?	28µM*	i
COCCOc1ccc2c(n1)CCN(C(=O)CCC1CCCC1)C2	11µM*	-25%	?	?
CC(=O)N1CCC(N2C[C@H](O)C[C@H]2c2nc(-c3ccc4c(c3)OCO4)no2)CC1	-5%[70.6 µM]	-18%[174 µM]	-19%[172 µM]	i
O=C(NCCc1ccc(F)cc1)c1nc2cccnc2n(C2CC2)c1=O	.	-12%	i	.
COc1cccc(CCC(=O)N2CCC(Cc3nc(-c4ccccc4)no3)CC2)c1	?	?	?	i
Cc1ccc(C(=O)NC2CCN(c3cc(-c4cccs4)[nH]n3)C2)c(C)c1 (centres undefined)	-2%	-16%	-13%	i
Cc1cc(-c2cc3c(cn2)CN(Cc2ccc4[nH]ccc4c2)CCN3)ccn1	?	?	71µM*	45µM*
CC(Cc1cccnc1)Nc1cc(-c2ccccc2F)nc2ccnn12 (centres undefined)	4%	?	79µM*	i

Screening data (PubChem BioAssay)
